# Test results from PubChem BioAssay AID1159580 (chemical genetic matrix, 2015).
# About 2,000 (36%) of roughly 5,500 compounds were called active. Not shown: some 18% with an inconclusive outcome. The list shows a part of the results. Unmarked numbers belong to inactive results. Cut-off read from the data, not from the text of the source: active = normalized growth mostly below about 0.91 (no sharp cut-off); inconclusive = no clear call, values can overlap the other calls; inactive = mostly above about 0.92.
# Assay: chemical genetic growth profiling, strain panel (AID 1159580);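 note: tested at 20 µM; growth read once vehicle control cultures reached saturation at 30 °C; 1 = growth at the plate median or of vehicle wells; lower values mean less growth of the strain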
# Conditions: S. cerevisiae deletion strains, growth OD
# [1] = locus YAL040C, strain CLN3, hits give low values
# [2] = locus YCL061C, strain MRC1 (second series), hits give low values
# [3] = locus YDR150W, strain NUM1, hits give low values
# [4] = locus YER002W, strain NOP16, hits give low values
# [5] = locus YNL175C, strain NOP13, hits give low values
# [6] = locus YNL197C, strain WHI3, hits give low values
# [7] = locus YNL224C, strain SQS1, hits give low values
# [8] = locus YOR083W, strain WHI5 (second series), hits give low values
# [9] = locus YPL241C, strain CIN2, hits give low values
structure (smiles),measurement,setting,value
NCCCP(=O)(O)O,normalized growth,[1],1.04
same,normalized growth,[2],0.998
same,normalized growth,[3],1.01
same,normalized growth,"locus YDR363W, strain ESC2, hits give low values",0.956
same,normalized growth,[4],0.981
same,normalized growth,"locus YGR229C, strain SMI1, hits give low values",0.984
same,normalized growth,[5],0.978
same,normalized growth,[6],0.979
same,normalized growth,[7],1
same,normalized growth,[8],0.98
same,normalized growth,"locus YPL055C, strain LGE1, hits give low values",1.02
same,normalized growth,[9],0.995
CP(=O)(O)CCCN,normalized growth,[1],1
same,normalized growth,[2],1
same,normalized growth,[3],0.983
same,normalized growth,[4],0.994
same,normalized growth,"locus YNL153C, strain GIM3, hits give low values",0.99
same,normalized growth,[5],0.996
same,normalized growth,[6],1.02
same,normalized growth,[7],0.98
same,normalized growth,[8],1.01
same,normalized growth,[9],0.989
NCCCC(O)(P(=O)(O)O)P(=O)(O)O,normalized growth,"locus YAL021C, strain ccr4, hits give low values",0.993
same,normalized growth,"locus YAL026C, strain drs2, hits give low values",0.983
same,normalized growth,"locus YAL030W, strain snc1, hits give low values",0.993
same,normalized growth,"locus YBL061C, strain skt5, hits give low values",0.978
same,normalized growth,"locus YBR009C, strain hhf1, hits give low values",0.988
same,normalized growth,"locus YBR023C, strain chs3, hits give low values",0.992
same,normalized growth,"locus YBR171W, strain sec66, hits give low values",0.953
same,normalized growth,"locus YBR231C, strain swc5, hits give low values",0.977
same,normalized growth,"locus YBR279W, strain paf1, hits give low values",0.981
same,normalized growth,"locus YCL011C, strain gbp2, hits give low values",0.997
same,normalized growth,"locus YCL016C, strain dcc1, hits give low values",0.984
same,normalized growth,"locus YCL061C, strain MRC1, hits give low values",0.976
same,normalized growth,"locus YCL069W, strain vba3, hits give low values",0.991
same,normalized growth,"locus YCR088W, strain abp1, hits give low values",0.972
same,normalized growth,"locus YDL005C, strain med2, hits give low values",0.99
same,normalized growth,"locus YDL040C, strain nat1, hits give low values",0.989
same,normalized growth,"locus YDR001C, strain nth1, hits give low values",0.983
same,normalized growth,"locus YDR069C, strain doa4, hits give low values",1
same,normalized growth,"locus YDR137W, strain rgp1, hits give low values",1
same,normalized growth,"locus YDR159W, strain sac3, hits give low values",1
same,normalized growth,"locus YDR195W, strain ref2",0.943
same,normalized growth,"locus YDR297W, strain sur2, hits give low values",0.991
same,normalized growth,"locus YDR334W, strain swr1, hits give low values",0.967
same,normalized growth,"locus YDR335W, strain msn5, hits give low values",0.99
same,normalized growth,"locus YDR392W, strain spt3, hits give low values",0.964
same,normalized growth,"locus YEL003W, strain gim4, hits give low values",0.989
same,normalized growth,"locus YEL037C, strain rad23, hits give low values",0.978
same,normalized growth,"locus YEL061C, strain CIN8 (second series), hits give low values",0.973
same,normalized growth,"locus YER015W, strain faa2, hits give low values",0.987
same,normalized growth,"locus YER016W, strain bim1, hits give low values",0.984
same,normalized growth,"locus YER111C, strain swi4, hits give low values",0.978
same,normalized growth,"locus YER155C, strain BEM2 (second series), hits give low values",0.968
same,normalized growth,"locus YFR010W, strain ubp6, hits give low values",0.968
same,normalized growth,"locus YGL167C, strain pmr1, hits give low values",0.98
same,normalized growth,"locus YGL173C, strain kem1, hits give low values",0.959
same,normalized growth,"locus YGL227W, strain vid30, hits give low values",0.97
same,normalized growth,"locus YGL240W, strain doc1, hits give low values",0.995
same,normalized growth,"locus YGL253W, strain hxk2, hits give low values",0.977
same,normalized growth,"locus YHR013C, strain ard1, hits give low values",0.97
same,normalized growth,"locus YHR027C, strain rpn1, hits give low values",0.983
same,normalized growth,"locus YHR030C, strain SLT2, hits give low values",0.979
same,normalized growth,"locus YHR079C, strain IRE1, hits give low values",0.968
same,normalized growth,"locus YHR142W, strain chs7, hits give low values",0.972
same,normalized growth,"locus YJL092W, strain hpr5, hits give low values",0.972
same,normalized growth,"locus YJL095W, strain BCK1 (second series), hits give low values",0.985
same,normalized growth,"locus YJL095W, strain BCK1, hits give low values",1
same,normalized growth,"locus YJL115W, strain asf1, hits give low values",0.976
same,normalized growth,"locus YJL129C, strain trk1, hits give low values",0.964
same,normalized growth,"locus YJL154C, strain vps35, hits give low values",0.974
same,normalized growth,"locus YJL164C, strain tpk1, hits give low values",0.996
same,normalized growth,"locus YJL166W, strain qcr8, hits give low values",1
same,normalized growth,"locus YJL187C, strain SWE1, hits give low values",0.991
same,normalized growth,"locus YJR066W, strain TOR1, hits give low values",0.952
same,normalized growth,"locus YKL160W, strain elf1, hits give low values",0.99
same,normalized growth,"locus YKR026C, strain gcn3, hits give low values",0.98
same,normalized growth,"locus YKR091W, strain srl3, hits give low values",0.981
same,normalized growth,"locus YLL001W, strain dnm1, hits give low values",0.987
same,normalized growth,"locus YLL026W, hits give low values",0.995
same,normalized growth,"locus YLL041C, strain sdh2, hits give low values",1.01
same,normalized growth,"locus YLR027C, strain aat2, hits give low values",1
same,normalized growth,"locus YLR113W, strain HOG1, hits give low values",1
same,normalized growth,"locus YLR221C, strain rsa3, hits give low values",0.99
same,normalized growth,"locus YLR258W, strain gsy2, hits give low values",0.998
same,normalized growth,"locus YLR262C, strain YPT6 (second series), hits give low values",0.973
same,normalized growth,"locus YLR320W, strain mms22, hits give low values",0.987
same,normalized growth,"locus YLR342W, strain FKS1, hits give low values",0.978
same,normalized growth,"locus YLR357W, strain rsc2, hits give low values",0.975
same,normalized growth,"locus YLR370C, strain arc18, hits give low values",0.976
same,normalized growth,"locus YLR384C, strain iki3, hits give low values",0.978
same,normalized growth,"locus YML120C, strain ndi1, hits give low values",0.989
same,normalized growth,"locus YMR058W, strain fet3, hits give low values",0.977
same,normalized growth,"locus YMR125W, strain sto1, hits give low values",0.978
same,normalized growth,"locus YMR129W, hits give low values",0.99
same,normalized growth,"locus YMR205C, strain PFK2, hits give low values",0.996
same,normalized growth,"locus YMR231W, strain pep5, hits give low values",0.962
same,normalized growth,"locus YNL071W, strain lat1, hits give low values",0.985
same,normalized growth,"locus YNL183C, strain NPR1, hits give low values",0.978
same,normalized growth,"locus YNL209W, strain ssb2, hits give low values",0.982
same,normalized growth,"locus YNL248C, strain rpa49, hits give low values",0.985
same,normalized growth,"locus YNL322C, strain KRE1 (second series), hits give low values",0.98
same,normalized growth,"locus YNR049C, strain mso1, hits give low values",0.987
same,normalized growth,"locus YOR001W, strain rrp6, hits give low values",0.983
same,normalized growth,"locus YOR070C, strain gyp1, hits give low values",0.972
same,normalized growth,"locus YOR080W, strain dia2, hits give low values",0.979
same,normalized growth,"locus YOR083W, strain WHI5, hits give low values",0.99
same,normalized growth,"locus YOR106W, strain vam3, hits give low values",0.956
same,normalized growth,"locus YOR231W, strain MKK1, hits give low values",0.989
same,normalized growth,"locus YOR265W, strain rbl2, hits give low values",0.995
same,normalized growth,"locus YOR270C, strain vph1, hits give low values",0.965
same,normalized growth,"locus YOR290C, strain snf2, hits give low values",0.98
same,normalized growth,"locus YPL051W, strain arl3, hits give low values",0.899 (active)
same,normalized growth,"locus YPL078C, strain atp4, hits give low values",0.976
same,normalized growth,"locus YPL106C, strain sse1, hits give low values",0.983
same,normalized growth,"locus YPL240C, strain hsp82, hits give low values",0.992
same,normalized growth,"locus YPL256C, strain CLN2, hits give low values",0.973
